Only some compounds are listed: those with a hit (about 7.4% of all), similar ones and a draw of the others.
ELG1 genotox: induces genotoxicity in HEK293T cells with luciferase-tagged ELG1; AID 504466; actives 1.3% (n = 330,000); HEK293T ELG1-luciferase reporter, luminescence, 16 h; Potency, µM (titrated, usually from 46 µM), for the others: top-dose activity change, positive = activation, actives largely listed as activators; further: % of control where 0% means no effect; nearly all actives have a fitted effect of over 60% in size
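Quantitative HTS format in 1536-well plates. HEK293T ELG1-luciferase reporter cells receive test compound and are incubated 16 hr at 37 °C, 5% CO2; ONE-Glo added, 30 min room temperature, then luminescence read.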
SMN2 splice up: increases expression of the SMN2 splice variant; HEK293 SMN2-luciferase splicing reporter, luminescence, 30-36 h; Potency, µM (titrated, usually from 46.1 µM), for the others: at the top dose activity change, positive = activation, actives largely listed as activators; actives 2.8% (n = 210,000); AID 1458; further: % of control where 0% means no effect; nearly all actives have a fitted effect of over 55% in size
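HEK293 cells carry an SMN2 […]–luciferase reporter in which exon 7 inclusion puts luciferase in frame. Cells were plated 10-12 h before compound addition, then incubated 30-36 h at 37C. ONE-Glo luminescence was read; sodium butyrate at 4.5 mM final served as control.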
Rab9 prom act: Rab9 promoter activation; Potency, µM (highest dose often 9.22 µM), for the others: at the highest dose activation, negative = inhibition, most hits filed as activators; Huh7 Rab9 promoter-luciferase reporter, luminescence, 24 h; actives 2.8% (n = 320,000); further: % of control where 0% means no effect; nearly all actives have a fitted effect of over 60% in size
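Rab9 promoter-driven luciferase in stably transfected Huh7 cells; 1500 cells/well rested 2 h, exposed to compound in DMSO for 24 h at 37 °C, 5% CO2. Luminescence read 10 min after adding luciferase reagent at ambient temperature.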
FLuc modulator: counter-screen for miR-21 project: firefly luciferase inhibitors or activators | actives 6.9% (n = 360,000) | AID 588342 | P08659 | purified FLuc, Km substrates, luminescence inhibition | Potency, µM (top dose mostly 57.5 µM), without a hit: at the highest dose activity change, negative = inhibition, hits mostly inhibitors;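 further: plate controls were vehicle for no effect and reference inhibitor for full effect; nearly all actives have a fitted effect of over 55% in size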
Target sequence (P08659 whole entry, looked up): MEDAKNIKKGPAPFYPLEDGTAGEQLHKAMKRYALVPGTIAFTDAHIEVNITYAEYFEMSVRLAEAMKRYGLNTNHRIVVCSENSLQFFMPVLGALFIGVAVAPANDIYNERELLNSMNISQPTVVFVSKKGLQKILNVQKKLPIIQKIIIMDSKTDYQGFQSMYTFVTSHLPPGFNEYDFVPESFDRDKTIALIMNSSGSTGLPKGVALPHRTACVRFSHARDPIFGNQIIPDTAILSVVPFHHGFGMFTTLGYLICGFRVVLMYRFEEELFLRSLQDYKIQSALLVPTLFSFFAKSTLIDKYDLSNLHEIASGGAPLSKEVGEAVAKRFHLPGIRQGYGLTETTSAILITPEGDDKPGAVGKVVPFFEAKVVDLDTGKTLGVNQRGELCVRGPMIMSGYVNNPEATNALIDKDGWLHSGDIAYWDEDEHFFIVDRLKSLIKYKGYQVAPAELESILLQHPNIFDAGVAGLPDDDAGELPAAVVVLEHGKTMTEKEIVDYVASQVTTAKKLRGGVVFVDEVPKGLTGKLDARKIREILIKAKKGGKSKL
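Biochemical qHTS of compounds, final roughly 60 µM downward over six points, against 10 nM purified firefly luciferase using Km concentrations of substrates (10 uM D-luciferin, 10 uM ATP) in Tris acetate pH 7.5 buffer; luminescence output.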
NPC1 promoter act: NPC1 promoter activation | Potency, µM (series often up to 9.22 µM), without a hit: top-dose activation, usual class: activators | Huh7 NPC1 promoter luciferase reporter, 24 h | actives 2.4% (n = 320,000); further: % of control where 0% means no effect; nearly all actives have a fitted effect of over 60% in size
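Readout is luciferase luminescence, reflecting NPC1 promoter activation in stably transfected Huh7 cells after 24 h compound exposure at 37 °C in reduced-serum medium with 10% FBS.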
An asterisk follows results filed as active; u = inconclusive; x = no result shown; [ ] = remark or other dose. The call rests on the fitted dose curve; in most records, active means well fitted curve in the direction sought with a large enough effect; inconclusive means small, poorly fitted or top-dose-only effect, or another doubt; inactive means no such curve, though single readings can be large; an effect the other way counts as inactive or inconclusive. Potency means the concentration at half of the fitted maximal effect.

SMILES | ELG1 genotox | SMN2 splice up | Rab9 prom act | FLuc modulator | NPC1 promoter act
Cc1ccc(S(=O)(=O)/N=C(/NNC(=O)c2cccc(Cl)c2)c2ccccc2)cc1 | 16µM* | x | u | 15µM* | u
COc1ccccc1N1CCN(/N=C/c2cc(OC)c(OC)c(OC)c2)CC1 | -1% | 41% | -3% | 2% | -3%
CC1CCCN(C(=O)c2cc3c(=O)n4ccccc4nc3s2)C1 (stereo not given) | 16µM* | x | u | 17µM* | u
Cc1cc(N2CCCC2)nc2ccccc12 | -4% | -10% | -4% | 2% | -2%
CCN1/C(=C\C=C(C(C)=O)C(C)=O)Sc2ccccc21 | 19% | 17% | -2% | -18% | -8%
O=C(CSc1nnc(Nc2ccccc2)s1)Nc1cccc(S(=O)(=O)N2CCCCC2)c1 | -1% | -22% | -5% | 12µM* | 3%
COc1ccc2nc(NC3=NCCC3)sc2c1 | u | u | 3.2µM* | 12µM* | 3.5µM*
CCCCS/C(N)=N/N=C/c1cc(C)ccc1O | u | 15% | 5% | 17µM* | 18%
CC(=O)Nc1ccc(NC(=O)c2cccc3ccccc23)cc1 | -23% | x | -5% | 2% | -4%
COc1ccc2oc(C(=O)NC3CCCCC3)c(C)c2c1 | 3.7µM* | x | 3.2µM* | 5.4µM* | 3.2µM*
C/C=C/c1ccc(OCC(=O)N2CCc3cc(OC)c(OC)cc3C2)c(OC)c1 | -4% | x | -5% | -2% | 4%
NC(=O)c1cc(-c2csc(-c3cccnc3)n2)ccc1O | 4% | x | 4% | u | 24%
CN(c1ccc(C(=O)NCCSC(C)(C)C)cc1)S(C)(=O)=O | 10µM* | 11µM* | u | 19µM* | u
O=C(COC(=O)c1ccc(Cl)nc1)NCCc1ccc(Cl)cc1 | -2% | x | x | x | x
O=C(Nc1nc2c(s1)CCCC2)c1cccnc1 | 2.1µM* | x | u | 12µM* | 2.5µM*
CC(C)NC(=S)N/N=C/c1sc(N2CCCCC2)nc1-c1cccs1 | 9% | -15% | 13% | 3µM* | -4%
Cc1ccc(-n2[nH]c(C)c(C=Nc3cc(C)ccn3)c2=O)cc1 | 7% | u | 1% | u | -4%
COc1cccc(-c2noc(-c3ccoc3C)n2)c1 | u | x | 2.5µM* | 6.7µM* | u
Cc1ccc(CNc2nc3ccccc3n2C)cc1 | u | x | 0.5µM* | 2.4µM* | 0.5µM*
CCOc1ccc(CC(=O)NCCc2sc3nc(-c4ccc(OC)cc4)nn3c2C)cc1 | x | x | x | 0% | x
O=C1/C(=C\c2cccs2)N=C(c2cccs2)N1Nc1ccccc1 | -5% | -6% | -18% | 21µM* | -3%
O=C(Nc1ccc2c(c1)OCCO2)c1ccc(Br)s1 | 1.5µM* | 1.1µM* | 1.6µM* | 0.67µM* | 3.5µM*
O=C(NNC(=O)c1ccccc1O)c1cc2ccccc2o1 | u | x | u | 27µM* | 4.5µM*
CCOc1ccc(C(=O)NCCc2csc(-c3cccc(C)c3)n2)cc1 | x | x | x | 17µM* | x
NC(=S)Cc1nc(-c2ccc(Cl)cc2)cs1 | -1% | -24% | -2% | u | 9%
SMILES | ELG1 genotox | SMN2 splice up | Rab9 prom act | FLuc modulator | NPC1 promoter act
Cc1cc(C)n2nc(C(=O)Nc3ccc4c(c3)CCC4)nc2n1 | u | 11µM* | 3.5µM* | 13µM* | u
Cc1c(Cl)cccc1NC(=O)c1cccc(OC(F)F)c1 | 5% | -8% | 19% | u | 18%
CC(NC(=O)CSc1nnnn1C1CC1)c1ccccc1Br (stereo not given) | 0% | x | x | x | x
C/C(=N/NS(=O)(=O)c1ccc(C)cc1)c1c(O)c2ccccc2oc1=O | -7% | x | 0% | -1% | -4%
O=C(/C=C/c1ccccc1Cl)NNC(=O)c1ccncc1 | 1% | x | 20% | 21µM* | 2%
Cc1ccc(C)c(NC(=O)c2cc(C)nc3ccccc23)c1 | -3% | x | 0% | -2% | 0%
COc1ccc2oc(C(=O)Nc3nc(C)cs3)c(C)c2c1 | u | x | 5.6µM* | 0.6µM* | 2.5µM*
COc1cccc(NC(=O)c2ccc(NS(=O)(=O)c3cccs3)cc2)c1 | 3% | x | -4% | -15% | 0%
COc1ccc(NC(=O)c2ccc(-c3csc(C)n3)cc2)cc1 | u | x | 2.8µM* | 2.4µM* | u
CCCc1nnc(SCC(=O)NC2CC2)n1C | 3% | x | 0% | -2% | -4%
O=C(Nc1ccon1)c1cccc(C(F)(F)F)c1 | 3% | x | 4% | 7%[2.3 µM] | -4%
COc1cccc(-c2nn(-c3ccc(C)cc3)cc2C(=O)N2CCN(C3CCS(=O)(=O)C3)CC2)c1 (stereo not given) | -2% | x | 1% | 15µM* | 5%
O=c1c2c3c(sc2nc2n1CCCCC2)C(O)CCC3 (stereo not given) | u | x | 2.8µM* | u | u
CN(C(=O)CSc1ncnc2ccccc12)C1CCCCC1 | u | x | 3.5µM* | 15µM* | u
COc1cc(NC(=O)COC(=O)c2ccc3ccccc3n2)cc(OC)c1 | -3% | x | -2% | -3% | -1%
COc1ccc(-n2nc(C(=O)NCC(=O)NCc3ccc(F)cc3)c3ccccc3c2=O)cc1OC | 24% | x | 1% | -2% | -3%
O=C(Nc1ccc(N2CCOCC2)cc1)c1ccc([N+](=O)[O-])cc1 | 6% | -7% | 12% | 1% | 7%
COc1ccc(C=C2C(=O)c3ccccc3C2=O)cc1O | -2% | 20% | -2% | 3.4µM* | 0%
O=S(=O)(N/N=C1\CC(c2ccccc2)Oc2ccccc21)c1ccccc1 (stereo not given) | -6% | -11% | -7% | -10% | 0%
O=C(c1ccco1)N1CCN(c2ncccn2)CC1 | 7% | 11% | 11% | -1% | -2%
CC(=O)Nc1ccc(-c2nc3c(C)cccc3[nH]2)cc1 | 2.9µM* | 3.5µM* | 1.6µM* | 2.4µM* | 2.5µM*
Cc1cccc(N2CC(c3nc4ccccc4n3CCC3CCCCC3)CC2=O)c1 (stereo not given) | x | x | x | -1% | x
CCCC(=O)Nc1sc2c(c1C(=O)Nc1ccccn1)CCCC2 | -5% | x | -8% | 4% | 1%
Brc1ccccc1-n1ncc2c1ncn1nc(Cc3ccccc3)nc21 | x | 22% | x | 17µM* | x
Nc1nc(N)nc(-c2ccccc2)n1 | 0% | 6% | 2% | -2% | 0%
COc1ccc(CNC(C)C(=O)Nc2ccc3ccccc3c2)cc1OC (stereo not given) | -2% | -14% | -9% | -1% | 3%
COc1ccc(Nc2nc3ccccc3n3cnnc23)cc1 | 5% | u | -3% | -13% | -4%
Cc1ccc(Cn2c(SCC(=O)C(C)(C)C)nc3ccsc3c2=O)cc1 | x | x | x | 1% | x
Cc1cccc(NC(=O)c2ccc(C(=O)c3ccccc3)o2)c1 | u | 16µM* | u | 8.5µM* | 27%

Compound activity deposited in PubChem by National Center for Advancing Translational Sciences (NCATS).
